High-throughput results as filed in PubChem.
MCF10A rereplic: A quantitative high throughput screen for small molecules that induce DNA re-replication in MCF 10a normal breast cells; MCF 10A DNA re-replication, Hoechst nuclear intensity, 48 h; Potency, µM (series often up to 46.1 µM), for the others: at the top dose activity, positive = re-replication, hits mostly activators; 350,000 compounds, 2.9% hits; AID 624296, 2012; note: % of control where 0% means no effect; nearly all actives have a fitted effect of over 50% in size
PINK1 expr mod: A Quantitative High throughput Screen to Identify Chemical Modulators of PINK1 Expression; Potency, µM (titrated, usually from 76.6 µM), for inactives: at the highest dose activation (PINK1 increase), most hits filed as activators; PINK1 immunofluorescence, high-content cytometry, 24 h; 410,000 compounds, 0.2% hits; AID 624263, 2012; active = well fitted activation curve with a large enough effect; inconclusive = small, poorly fitted or top-dose-only effect; cell line not stated here; note: % of control where 0% means no effect; nearly all actives have a fitted effect of over 65% in size
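Stable cell line treated 24 h with compounds at 5 concentrations (CCCP controls), then fixed and immunostained for PINK1 plus nuclear and cell stains; PINK1 immunofluorescence quantified by laser-scanning microplate cytometry.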
KB-V1 cytotox: qHTS assay for MDR1-selective chemotherapeutics: Primary screen using the drug-selected MDR subline cells KB-V1 | KB-V1 MDR cells viability, CellTiter-Glo, 72 h | Potency, µM (top dose mostly 46.1 µM), actives largely listed as cytotoxic | 400,000 compounds, 3.4% hits | AID 1347076, 2019; note: % is set by controls: 0 for no effect and ±100 for the full control effect; nearly all actives have a fitted effect of over 60% in size
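KB-V1, DMEM (no phenol red) + 10% FBS; cpd pin-transferred, titration series; 72 h, 37 degrees C; CellTiter-Glo, luminescence. Data normalized, curve-fit.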
KB-3-1 cytotox: qHTS assay for MDR1-selective chemotherapeutics: Primary screen using the parental adenocarcinoma cell KB-3-1; KB-3-1 viability, CellTiter-Glo ATP luminescence, 72 h; 400,000 compounds, 1.4% hits; Potency, µM (doses to about 46.1 µM), actives largely listed as cytotoxic; note: % is set by controls: 0 for no effect and ±100 for the full control effect; nearly all actives have a fitted effect of over 60% in size
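Cells are dispensed, compounds pinned in, plates held at 37 °C for 72 h, then CellTiter-Glo is added and luminescence read after 10 minutes. Cell line: parental KB-3-1 in phenol-red-free DMEM, 10% FBS.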
SW480 rerep: A quantitative high throughput screen for small molecules that induce DNA re-replication in SW480 colon adenocarcinoma cells; SW480 DNA re-replication, Hoechst DNA content imaging, 48 h; Potency, µM (titrated, usually from 46.1 µM), for the others: at the highest dose re-replication activation, actives largely listed as activators; 340,000 compounds, 1.8% hits; AID 624297, 2012; note: % of control where 0% means no effect; nearly all actives have a fitted effect of over 55% in size
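Treated cells incubate 48 hr (37 C, 5% CO2), are stained 40 min with Hoechst, and nuclear fluorescence is enumerated; a rise in nuclei with high DNA signal marks re-replication.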
The depositor's hits bear a star; i = inactive; ? = inconclusive; nt = no result shown; [ ] = dose if it differs, or a comment. An excerpt weighted towards active compounds, which were near 6.7% of everything screened. Unless noted, calls come from the whole dose curve; as a rule, active = well fitted curve in the direction sought with a large enough effect; inconclusive = small, poorly fitted or top-dose-only effect, or another doubt; inactive = no such curve, though single readings can be large; an effect the other way counts as inactive or inconclusive. Potency is the fitted concentration of half-maximal effect.

SMILES | MCF10A rereplic | PINK1 expr mod | KB-V1 cytotox | KB-3-1 cytotox | SW480 rerep
COC(=O)c1ccc(C(=O)NC(=S)Nc2nc3c(s2)CC(C)CC3)cc1 (centres undefined) | -6% | 2% | ? | 16µM* | 3%
CC(Nc1nc(-c2ccccc2)nc2ccccc12)c1ccccc1 (centres undefined) | ? | 26% | i | ? | -1%
Cc1ccnc(NC(=S)N2CCN(c3ccc(Br)cc3)CC2)c1 | nt | nt | i | i | nt
O=C(c1ccc(Br)cc1)c1sc(N2CCOCC2)nc1-c1ccccc1 | 16µM* | 0% | ? | ? | 11%
Cc1nn(Cc2ccc(Cl)cc2Cl)c(C)c1NC(=O)CCl | ? | -1% | 18µM* | 15µM* | 18%
COc1cccc(C(c2c(C)[nH]n(-c3ccccc3)c2=O)c2c(C)[nH]n(-c3ccccc3)c2=O)c1O | 8% | 1% | i | i | 3%
Cc1ccc(S(=O)(=O)CC(=O)Nc2ccc3nc(C)sc3c2)cc1 | -8% | 1% | i | i | -19%
CCOC(=O)N1CCC(NC(=O)c2cc(S(=O)(=O)N3CCc4ccccc43)cn2C)CC1 | 0% | 1% | 3.3µM* | ? | -1%
COc1ccc(C(=O)C=CNNC(=O)c2ccc(Cl)cc2)cc1 | 5.8µM* | 0% | ? | ? | 3.7µM*
CC(NC(=O)c1ccc([N+](=O)[O-])o1)C1CC2CCC1C2 (centres undefined) | 12µM* | -4% | ? | ? | 10µM*
O=C(c1n[nH]c2c1CCCC2)N1CCC(n2c(C3CCCO3)nc3ccccc32)CC1 (centres undefined) | nt | -1% | nt | nt | nt
c1ccc(-c2cn(-c3ccccc3)c3ncnc(N4CCCCC4)c23)cc1 | 16µM* | ? | i | i | 22%
CC(C)CN(CC(C)C)c1ccc(/C=N/n2cnnc2)cc1[N+](=O)[O-] | ? | -6% | 21µM* | ? | -8%
CCOCCCNC(=O)/C(C#N)=C/c1cc(C)c(O)c(C)c1 | 23µM* | 17% | i | i | ?
CC(C)c1ccc(C(=O)NCCCN2CCN(CCCNC(=O)c3ccc(C(C)C)cc3)CC2)cc1 | 23µM* | -2% | ? | i | ?
COc1ccc2oc3cc(C)[n+]([O-])c(-c4ccc(Br)cc4)c3c2c1 | ? | 5% | 2.9µM* | ? | -6%
COCCNCCCCOc1ccccc1-c1ccccc1 | 11% | 0% | ? | i | 15%
COc1ccc(NC(=O)c2cccc(OC(F)F)c2)cc1Cl | 4% | 0% | 15µM* | i | -1%
Cc1ccc(Cn2nc(C)c(NC(=O)CCCn3nc(C)c([N+](=O)[O-])c3C)c2C)cc1 | -3% | -2% | 9.2µM* | i | -67%
O=C(Nc1ccc(Cl)cc1C(=O)NCC1CCCO1)c1ccc(Cl)cc1Cl (centres undefined) | ? | 0% | 10µM* | i | -63%
Cc1nc(SCCc2ccccc2)[nH]c(=O)c1C | -5% | 0% | 3.3µM* | 3.3µM* | ?
CCOc1ccc(-c2nc(N)ncc2-c2ccc(OC)cc2)c(O)c1 | -53% | -2% | 7.3µM* | ? | ?
Cc1ccc(NC2=C(Cl)C(=O)OC2OC(C)C)cc1 (centres undefined) | ? | 0% | i | i | -5%
CCN(CC)S(=O)(=O)c1cc(C(=O)Nc2ccc(Cl)cn2)ccc1C | 10% | -1% | 9.2µM* | i | -4%
CN(C)c1ncc2nc(-c3ccccc3)c(=O)n(Cc3ccc(F)cc3)c2n1 | nt | 0% | nt | nt | nt
SMILES | MCF10A rereplic | PINK1 expr mod | KB-V1 cytotox | KB-3-1 cytotox | SW480 rerep
COc1ccc(NC(=O)COC(=O)Cc2ccccc2[N+](=O)[O-])cc1OC | -3% | -2% | i | i | -14%
COc1ccc(Nc2oc(-c3ccc(Cl)cc3)nc2C#N)cc1 | 16µM* | 5% | ? | 4.6µM* | ?
Cc1ccc(OCc2ccc(C(=O)Nc3nc4ccccc4n3Cc3ccccc3)o2)c([N+](=O)[O-])c1 | 13µM* | 3% | ? | i | ?
CCC(CC)C(=O)Nc1ccc(S(=O)(=O)N2CCC(c3nc4ccccc4s3)CC2)cc1 | nt | 1% | i | i | nt
COCC1CCCN(Cc2ccc3c(c2)CN(C(=O)c2ccc(OC)nc2OC)CCO3)C1 (centres undefined) | nt | 0% | nt | nt | nt
Cc1cc(C)nc(Nc2ncc(O)n2-c2ccc(C)c(C)c2)n1 | 15% | -1%[38.3 µM] | 12µM* | i | -1%
COc1cccc(C(=O)Nc2cccc(C(=O)NCC(C)C)c2)c1 | -7% | 2% | 18µM* | i | -4%
Cc1cc(C(=O)COC(=O)Cc2n[nH]c(=O)c3ccccc23)c(C)n1-c1ccc2c(c1)OCO2 | 12% | 2% | ? | i | -10%
Cc1cccc2cc(C#N)c(NCCNS(=O)(=O)c3ccc4c(c3)OCCO4)nc12 | ? | -2%[38.3 µM] | 23µM* | i | 16µM*
COc1ccc(C(=O)NCC(c2cccs2)S(=O)(=O)c2cccs2)cc1 (centres undefined) | nt | 0% | i | i | nt
O=C(CCl)N1CCN(S(=O)(=O)Cc2ccccc2)CC1 | ? | 0% | ? | 23µM* | 211%
Cc1c(C(=O)O)cccc1-c1ccc(/C=N/n2cnnc2)o1 | 5% | 0% | i | i | -12%
Cc1ccc(OCCNS(=O)(=O)c2ccc(N3CCCC3=O)cc2)cc1 | 3% | 1% | i | i | -4%
CCN(CC(=O)Nc1cc(Cl)ccc1C)C(=O)c1oc2ccc(OC)cc2c1C | 15% | -2% | 16µM* | i | -4%
O=CNc1cc(-c2ccc(C(=O)NC3CC3)cc2)cn2c(-c3ccc(F)cc3)cnc12 | nt | 1% | ? | i | nt
O=C(/C=C/c1ccco1)NC(=S)Nc1nc(-c2ccc(Cl)cc2)cs1 | 21µM* | 8% | ? | ? | -2%
O=C1NC(c2ccccc2Cl)Nc2ccccc21 (centres undefined) | ? | 3% | ? | ? | 16µM*
Cc1ccc(N2CCN(C(CCc3ccccc3)C(=O)Nc3c(C)cccc3C)CC2)cc1 (centres undefined) | nt | nt | ? | i | nt
c1ccc(-c2cc(-c3nc4ccccc4[nH]3)c3ccccc3n2)cc1 | ? | -3% | 16µM* | 16µM* | -1%
Cc1cc(Nc2cc(Cl)nc(Sc3ccc(NC(=O)C4CC4)cc3)n2)n[nH]1 | 34% | -1% | i | 1.6µM* | 21µM*
CN(C)S(=O)(=O)c1ccc(NC(=S)NC(=O)C2CCC2)cc1 | 14% | 0% | i | i | -8%
C=CCOc1ccc(C2C3=C(CCCC3=O)N(CC(=O)O)C3=C2C(=O)CCC3)cc1OCC | -2% | 0% | ? | i | -5%
COc1ccc(S(=O)(=O)N2CCC(C(=O)NCc3cccc(OC)c3)CC2)cc1 | 15% | 0% | i | i | 8%
CCc1ccc(-c2cc(C(F)(F)F)n3nc(C(=O)Nc4cnn(Cc5ccc(C)cc5)c4)cc3n2)s1 | ? | -2%[38.3 µM] | 3.7µM* | i | 16%
